# Source: PubChem BioAssay
# Compounds with a hit are over-represented: about 19% of the library has one in this group of screens.
# TDP1 cell noCPT = qHTS for Inhibitors of human tyrosyl-DNA phosphodiesterase 1 (TDP1): qHTS in cells in absence of CPT; DT40 Tdp1-/- hTDP1 cells, no CPT, ATP luminescence, 48 h; Potency, µM (series often up to 46.2 µM), inactives show top-dose activity change, negative = growth inhibition, most hits filed as inhibitors; hit rate 15% among 420,000; AID 686978, 2013; also: potency is read from the fitted curve at half-maximal effect; nearly all actives have a fitted effect of over 55% in size
#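 Compound effects on proliferation are scored in DT40 Tdp1-/-;hTDP1 cells in the absence of CPT. ATP levels (CellTiter-Glo luminescence) are recorded after a ≥48 hr, 37 °C incubation.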
# TDP1 cell CPT = growth inhibition of DT40 Tdp1-/-;hTDP1 cells with camptothecin (screen for TDP1 inhibitors); chicken DT40 Tdp1-/-;hTDP1 cells + 20 nM CPT, ATP luminescence, 48 h; Potency, µM (highest dose often 46.2 µM), for inactives: at the highest dose activity change, negative = growth inhibition, usual class: inhibitors; hit rate 12% among 420,000; also: potency is read from the fitted curve at half-maximal effect; nearly all actives have a fitted effect of over 55% in size
#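 Cell growth measured by CellTiter-Glo luminescence after a minimum 48 h, 37 C compound exposure with 20 nM CPT in Tdp1-knockout DT40 cells stably expressing hTDP1, seeded 400/well; qHTS titration format.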
# HT1080 IDH1KD tx = HT-1080 IDH1 knockdown cell toxicity (counter line). AID 686971. hit rate 2% among 360,000. HT-1080 IDH1 knockdown viability, ATP luminescence, 48 h. Potency, µM (top dose mostly 46.1 µM), inactives show top-dose activity, negative = toxicity, hits mostly cytotoxic;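 also: potency is read from the fitted curve at half-maximal effect; 0% = DMSO wells and -100% = cell-free medium wells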
#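 % activity derives from luminescence (CellTiter-Glo), normalised to DMSO and no-cell wells. HT-1080-IDH1KD cells, 750/well, had 48 h compound exposure at 37 °C.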
# HT1080NT lethal = kills 2HG-producing HT-1080-NT fibrosarcoma cells; HT-1080-NT fibrosarcoma viability, CellTiter-Glo ATP luminescence, 48 h; Potency, µM (titrated, usually from 46.1 µM), for the others: at the top dose activity, negative = less viability, hits mostly cytotoxic; hit rate 1.6% among 360,000;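 also: NT is the 2HG producing partner of a matched IDH1 knockdown line; potency is read from the fitted curve at half-maximal effect; 0% = DMSO-treated cells and -100% = media-only wells without cells; nearly all actives have a fitted effect of over 55% in size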
#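 Toxicity toward the 2HG-producing NT line was scored as %Activity, normalised to DMSO and no-cell wells, from CellTiter-Glo luminescence after 48 hours' treatment.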
# IL-1B inflam inh = inhibitors of inflammasome signaling (IL-1 beta secretion); hit rate 4.7% among 360,000; activity change, % at 57.5 µM; THP-1 LPS/ATP IL-1B secretion, AlphaLISA, 16 h; hits give low values; AID 743279; in the data active = activity change below about -50%; inconclusive = mostly about -30% to -49%
#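 Secreted IL-1B measured by AlphaLISA bead assay after 16 h compound exposure of THP-1 cells; compounds (final up to 57.5 uM) added 1 h before LPS (250 ng/mL) and ATP (1.25 mM) stimulation; lower signal means less secretion.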
# ELG1 DNA repair = inhibitors of ELG1-dependent DNA repair in HEK293T cells. AID 504467. Potency, µM (highest dose often 46.1 µM), inactives show at the top dose activity change, negative = inhibition, most hits filed as inhibitors. hit rate 2.3% among 330,000. HEK293T ELG1-luciferase reporter, luminescence, 16 h; DNA damage induced by 5-fluorouridine; also: potency is read from the fitted curve at half-maximal effect; nearly all actives have a fitted effect of over 55% in size
#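 5-Fluorouridine DNA damage + compound/DMSO, 2,000 cells/well, 16 h, 37 °C/5% CO2. ONE-Glo, 30 min RT, luminescence. Readout = decrease in reporter signal.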
# * hit, by the source's call; ? = inconclusive; · = not tested or not shown; [ ] = dose if it differs, or a comment. Unless noted, calls follow the shape of the dose curve; as a rule, active = well fitted curve in the direction sought with a large enough effect; inconclusive = small, poorly fitted or top-dose-only effect, or another doubt; inactive = no such curve, though single readings can be large; an effect the other way counts as inactive or inconclusive. Unless noted, % is scaled to controls: 0 for no effect and ±100 for the full control effect.
SMILES,TDP1 cell noCPT,TDP1 cell CPT,HT1080 IDH1KD tx,HT1080NT lethal,IL-1B inflam inh,ELG1 DNA repair
CCCCOCCCNC(=O)C[C@@H]1C[C@@]2(C(=O)OCC)CCC=C2N(CCC2=CCCCC2)C1=O,?,?,-26.5%,-2.0%,0.0,·
C[C@H](CO)N1C[C@H](C)[C@@H](CN(C)Cc2ccc(Cl)c(Cl)c2)Oc2ccc(NC(=O)Cn3cnnn3)cc2C1=O,-1.6%,?,8.2%,1.1%,-7.2,-0.1%
CN(CCNC(=O)c1cc2c(=O)n(C)c3ccccc3c2n1C)Cc1ccccc1,?,?,-0.8%,-25.8%,?,?
COc1ccc(NC(=O)N2CCN(S(C)(=O)=O)CC2)cc1,?,23.1µM*,1.8%,15.0%,8.4,16.4%
C/C(=N\NC(=O)c1ccncc1)c1cccc(NC(=O)c2ccc(C(C)(C)C)cc2)c1,16.4µM*,16.4µM*,?,?,?,?
OCCN1CCN(CC(O)COC(c2ccc(F)cc2)c2ccc(F)cc2)CC1 (stereo not drawn),-21.1%,2.8%,6.4%,0.4%,-78.6*,2.0%
CCOc1cccc(CC(=O)N2CCc3c([nH]c4ccccc34)C2c2ccc(C)cc2)c1OCC (stereo not drawn),18.4µM*,?,·,·,·,·
CC1(Cc2ccc(OC(F)(F)F)cc2)C(=O)Nc2ccc(S(=O)(=O)NC3CCCCC3)cc21 (stereo not drawn),?,?,11.6µM*,13µM*,-71.6*,·
CS(=O)(=O)c1ccc(C(=O)Nc2cc(S(C)(=O)=O)ccc2Cl)cc1,0.5%,2.3%,?,29.3%,-15.7,?
CCOC(=O)CNC(=O)c1cc2c(=O)oc3ccccc3c2s1,-4.5%,-1.6%,·,·,·,·
Nc1c(-c2ccc(F)cc2)nc2ncccn12,-3.3%,13.0%,15.7%,21.2%,-17.8,·
O=C(CN1CCCCC1)c1c[nH]c2ccccc12,19.2%,-4.6%,-1.6%,0.4%,9.6,14.6%
CC(=O)c1sc(NC(=O)CCS(=O)(=O)c2ccccc2)nc1C,5.8µM*,5.17µM*,?,-8.6%,-22.9,3.2%
COc1ccc(CC(=O)N(C)Cc2ccc(Cl)cc2)cc1S(=O)(=O)N1CCOCC1,?,?,0.5%,-2.1%,-6.4,-18.3%
O=[N+]([O-])c1ccc(-c2cnc(SC(c3ccccc3)c3ccccc3)[nH]2)cc1,?,?,20.6µM*,23.1µM*,-52.0*,?
CC(=O)c1cccc(Nc2nc(-c3cccc([N+](=O)[O-])c3)cs2)c1,?,?,?,-15.7%,-0.7,?
COc1ccc2[nH]c(=O)c(-c3nnn(-c4ccc(F)cc4)n3)cc2c1,16.4µM*,4.61µM*,-1.5%,2.0%,13.4,·
COC(=O)c1cc(S(=O)(=O)NCc2ccc(Br)cc2)c[nH]1,-15.2%,-14.1%,-1.7%,-1.6%,7.4,19.7%
COc1ccc(-c2noc(Cc3ccc(Cl)cc3)n2)cc1OC,?,10.3µM*,-14.1%,2.9%,-28.4,?
CCOc1ccc(N2CC(NC(=O)C(=O)c3c[nH]c4ccccc34)CC2=O)cc1 (stereo not drawn),?,-24.9%,·,·,·,·
COc1ccc(CC(=O)Oc2ccc(F)c(F)c2)cc1S(=O)(=O)N1CCOCC1,1.7%,-17.4%,13.8%,6.1%,7.4,21.1%
Cc1ccc2nc(-c3ccccc3)cc(C(=O)N3CCN(S(=O)(=O)c4c(C)noc4C)CC3)c2c1,23.1µM*,?,-10.6%,-2.7%,-12.4,?
Cc1nc(NCCc2ccc(S(N)(=O)=O)cc2)c2c(C)c(C)sc2n1,14.6µM*,16.4µM*,-24.5%,-13.1%,-2.4,13µM*
CCOC(=O)N1CCN(S(=O)(=O)N2CCCC(C(=O)NCc3ccccc3OCC)C2)CC1 (stereo not drawn),?,?,-2.6%,-8.0%,18.4,·
NCCCC[C@@H](C(=O)NCCCCCCCCCCC(=O)N1CCNCC1)n1cc(CCO)nn1,-14.2%,6.9%,1.1%,5.1%,1.6,8.2%
SMILES,TDP1 cell noCPT,TDP1 cell CPT,HT1080 IDH1KD tx,HT1080NT lethal,IL-1B inflam inh,ELG1 DNA repair
Cc1ccc([C@H]2C[C@H](n3cc(-c4ccc(F)cc4)nn3)[C@@H](O)CN2C(=O)c2cccs2)cc1,?,4.9%,11.5%,11.9%,-51.5*,·
CC1C(=O)CCC2[C@]1(C)CCC1[C@]2(C)CC[C@@]2(C)C3CC(C)(C)CC[C@]3(C)CC[C@@]12C (stereo partly drawn),-9.0%,6.6%,·,·,·,·
C[S+](C)CCC(N)C(=O)O (stereo not drawn),-21.6%,14.5%,·,·,·,·
Cc1ccc(NC(=O)CCl)c(C)c1,25.9µM*,?,?,?,-98.6*,?
c1ccc(C2=Nc3ccccc3OC2)cc1,11.2µM*,17.8µM*,-4.6%,-3.4%,14.5,?
O=C1N[C@@H](c2ccccc2)COC(=O)[C@@H](Cc2ccc(F)cc2)CC/C=C/C[C@@H]1CC(=O)N(CCO)Cc1ccccc1,18.4µM*,13µM*,?,?,?,25.9µM*
O=c1c2ccccc2ncn1Cc1ccc(Cl)cc1,-12.3%,-22.9%,-21.2%,-23.4%,-13.2,13.4%
Cc1oc(-c2cccc(Cl)c2)nc1Cn1c(SCc2ccccc2F)nc2ccncc21,23.1µM*,16.4µM*,·,·,·,·
OCCN1CCN(c2nc3ccccc3nc2-c2ccccc2)CC1,-23.2%,-23.4%,-8.6%,22.9%,-4.6,5.8%
CC1CCc2c(sc(NC(=O)CCc3nc4ccccc4c(=O)[nH]3)c2C#N)C1 (stereo not drawn),18.4µM*,16.4µM*,1.0%,0.3%,12.8,12.0%
O=S(Cc1ccc(Cl)cc1)CC(O)(c1ccccc1)c1ccccc1 (stereo not drawn),6.7%,-6.2%,10.9%,9.9%,14.1,-6.7%
